# From PubChem BioAssay AID720650 (Broad Institute, 2013)
# Calls of active or inactive are those of the source. The rule behind the calls is not given here.
# Experiment: C difficile toxins, biochemical counterscreen, UDPG substrate absence, confirmatory dose response (AID 720650)
# Conditions: series mostly up to 19.5 µM; activity change, negative = inhibition: at the top concentration
Compound,"activity change, negative = inhibition",AC50
COc1cc(OC)cc(C(=O)NNC(=O)CN2C(=O)NC(C)(c3ccc(C)cc3)C2=O)c1 (stereo not drawn),-2.29% (inactive),
O=C(CSc1nc2cc(Cl)ccc2s1)c1ccco1,,> 39 µM (inactive)
COc1cc(/C=C/c2sc3ccccc3[n+]2CCCS(=O)(=O)[O-])ccc1O,-2.25% (inactive),
CCOC(=O)Nc1ccc(OC(=O)Oc2ccc(NC(=O)OCC)cc2)cc1,,> 39 µM (inactive)
C=CCNc1n[nH]c(=S)s1,,> 39 µM (inactive)
COC(=O)[C@@]12CCCCN1[C@H](c1ccc(-c3ccccc3)c(OC)c1)[C@H]1C(=O)N(C)C(=O)[C@H]12,-5.66% (inactive),
CN1C(=O)c2cc(NC(=O)c3cccc(F)c3)ccc2OC[C@@H]2O[C@@H](CC(=O)NCC3CCCCC3)CC[C@@H]21,-1.51% (inactive),
CN1C(=O)C(c2nnc(Nc3cccc4ccccc34)s2)C2CC1(C)Oc1ccccc12 (stereo not drawn),-14.1% (inactive),
O=C1/C(=C/c2cccnc2)SC(=NCc2ccccc2)N1Cc1ccccc1,-7.63% (inactive),
COC(=O)C1=C(c2ccc(OCc3ccccc3)cc2)C[C@@H]2CC[C@H]1N2C(=O)NCCCc1ccccc1,-7.81% (inactive),
CCc1ccccc1NC(=O)CN1CCN(CC(=O)NCc2ccc(Cl)cc2)CC1,5.72% (inactive),
CC(=O)N(c1ccccc1C)S(=O)(=O)c1ccc(Cl)cc1,-13.3% (inactive),
COc1ccc(NC(=O)Cn2cnc3sc(C)c(S(=O)(=O)N4CCOCC4)c3c2=O)c(OC)c1,-10.3% (inactive),
Cc1ccc(/C=N/NC(=O)c2cccc(S(=O)(=O)Nc3ccccc3Cl)c2)o1,-6.39% (inactive),
Cc1nn(C)cc1-c1n[nH]c(=S)n1-c1ccc(F)cc1,-5.26% (inactive),
N#C/C(=C\c1ccc(N2CCOCC2)o1)C(=O)Nc1ccc(O)cc1,10.9% (inactive),
COc1cc(C(=O)Nc2scc(-c3ccccc3)c2C(=O)O)cc(OC)c1OC,,13.9 µM (active)
CN1c2ccc(-c3ccccc3)cc2[C@H]2[C@H](CCN2C(=O)CN2CCOCC2)[C@H]1CO,,7.83 µM (active)
Cc1cc(C)c(S(=O)(=O)c2ccc(Cl)cc2C)c(Cl)n1,,> 39 µM (inactive)

Compound,"activity change, negative = inhibition",AC50
COc1ccc(C(=O)Nc2cc(Cl)ccc2C(=O)O)cc1,,10.4 µM (active)
O=C(C[C@H]1C[C@@H]2c3cc(NC(=O)c4ccc5c(c4)OCO5)ccc3O[C@@H]2[C@@H](CO)O1)NCc1cccc(F)c1,-15.2% (inactive),
NS(=O)(=O)c1ccc(CCNC(=O)c2ccc(CS(=O)(=O)c3ccc(Br)cc3)o2)cc1,-7.18% (inactive),
CCn1c(C)nc2cc(C(=O)N/N=C/c3ccc(OC)c(O)c3)ccc21,-12.3% (inactive),
O=C(COC(=O)c1ccc(F)cc1F)c1ccc[nH]1,-3.4% (inactive),
CCNC(=O)C[C@H]1CC[C@@H]2[C@@H](COc3ccc(NC(=O)c4cccc(OC)c4)cc3C(=O)N2C)O1,,> 39 µM (inactive)
CC(C)CC(=O)N1CCN(Cc2ccc(Br)cc2)CC1,3.42% (inactive),
Nc1nc(Nc2ccccc2)n[nH]1,,> 39 µM (inactive)
O=C(Cc1coc2cc(O)ccc12)NNC(=O)c1cccs1,,> 39 µM (inactive)
COC(=O)C1=C(c2ccc(F)cc2OCc2ccccc2)C[C@@H]2CC[C@H]1N2C(=O)N1CCCC1,-8.05% (inactive),
O=C(NCc1nnc2c(C(F)(F)F)cc(Cl)cn12)c1cccnc1,-5.93% (inactive),
Cc1cc(C(C)(C)C)cc(CN2CCN(S(=O)(=O)c3cccs3)CC2)c1O,-5.83% (inactive),
C[C@H](CO)N1C[C@H](C)[C@@H](CN(C)C(=O)Nc2ccc(C(F)(F)F)cc2)Oc2ccc(NC(=O)C3CCCCC3)cc2C1=O,2.5% (inactive),
COc1ccc(/C=C2\CCCCC2=O)cc1,-1.74% (inactive),
Cn1ncc(Br)c1C(=O)N/N=C/c1cccc(OC2CSC2)c1,-11% (inactive),
C[C@H](CO)N1C[C@H](C)[C@@H](CN(C)C(=O)Nc2ccc(C(F)(F)F)cc2)Oc2c(NS(=O)(=O)c3ccccc3)cccc2C1=O,,> 39 µM (inactive)
COc1ccc(S(=O)(=O)Nc2ccc3oc(C)c(C(=O)O)c3c2)cc1,,> 39 µM (inactive)
Cc1ccc(N/N=C/c2c(O)n(-c3ccccc3)c(=O)[nH]c2=O)cc1,,0.875 µM (active)
CC(=O)Nc1cccc2cc(O)ccc12,,11.1 µM (active)
